The campaign covered roughly 200,000 compounds. About 110 (0.055%) were called active. The sample holds actives, similar compounds and a random draw of the others, so the mix is not that of the screen. A number with no mark means an inactive call. Rule as the data show it: active = inhibition above about 50%; inactive = the rest.
target: Serine/threonine-protein kinase D1 (Homo sapiens) (UniProt Q15139); experiment: protein kinase D1 activity blockers – biochemical, fluorescence polarization (AID 797); settings: PKD1 kinase fluorescence polarization assay; active compounds read high; concentration not given here
Sequence (Q15139 whole entry, looked up): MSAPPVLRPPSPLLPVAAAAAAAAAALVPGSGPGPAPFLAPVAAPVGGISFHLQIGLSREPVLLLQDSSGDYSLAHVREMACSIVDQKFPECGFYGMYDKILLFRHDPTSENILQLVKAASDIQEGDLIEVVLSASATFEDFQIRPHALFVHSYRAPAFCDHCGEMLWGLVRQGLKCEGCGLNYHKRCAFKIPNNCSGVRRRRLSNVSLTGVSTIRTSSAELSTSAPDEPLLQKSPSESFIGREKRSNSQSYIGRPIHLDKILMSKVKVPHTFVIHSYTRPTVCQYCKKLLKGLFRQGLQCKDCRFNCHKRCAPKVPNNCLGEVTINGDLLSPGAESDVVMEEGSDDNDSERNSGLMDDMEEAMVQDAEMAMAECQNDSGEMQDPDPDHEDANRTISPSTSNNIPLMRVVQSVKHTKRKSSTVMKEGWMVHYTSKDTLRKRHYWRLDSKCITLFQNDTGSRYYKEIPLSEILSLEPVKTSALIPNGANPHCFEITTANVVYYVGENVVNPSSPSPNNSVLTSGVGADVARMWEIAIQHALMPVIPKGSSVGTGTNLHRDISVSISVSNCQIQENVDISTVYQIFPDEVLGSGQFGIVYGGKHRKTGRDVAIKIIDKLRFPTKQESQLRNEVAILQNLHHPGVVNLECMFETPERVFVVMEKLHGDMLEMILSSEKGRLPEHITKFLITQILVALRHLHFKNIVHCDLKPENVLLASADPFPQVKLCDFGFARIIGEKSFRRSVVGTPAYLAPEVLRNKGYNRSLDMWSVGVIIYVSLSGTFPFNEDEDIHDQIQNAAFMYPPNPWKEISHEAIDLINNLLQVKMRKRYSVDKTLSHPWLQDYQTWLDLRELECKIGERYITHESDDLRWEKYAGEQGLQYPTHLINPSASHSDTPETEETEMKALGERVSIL

Row | SMILES | inhibition
1 | CCCC1(C(=O)OC)NC(c2ccco2)C2C(=O)N(C)C(=O)C21 (stereo not given) | -3.52%
2 | c1ccc(-c2csc(N3CCc4ccccc4C3)n2)cc1 | -5.96%
3 | O=C(COc1ccc(-c2ccccc2)cc1)NN=C1CCCC1 | -5.5%
4 | Cc1ccc(S(=O)(=O)Cc2cc(-c3ccc(Cl)cc3)no2)cc1 | -1.03%
5 | CCCCCCNCCn1cnc2c(N)ncnc21 | 6.16%
6 | O=C(Nc1cc(S(=O)(=O)N2CCOCC2)ccc1Cl)c1cc(=O)c2ccccc2o1 | -4.37%
7 | Cc1ccccc1NS(=O)(=O)CCCCC(Cl)(Cl)Cl | -2.05%
8 | COc1cc(OC)c(C(=O)OC(C)C(=O)Nc2cc(C(F)(F)F)ccc2Cl)cc1OC (stereo not given) | 8.47%
9 | O=C(CCc1ccccc1)NNC(=O)c1ccc(Br)cc1 | 4.58%
10 | O=C(Cc1c[nH]c2ccccc12)N/N=C/c1cccc(F)c1 | 12.4%
11 | CC(=O)c1ccc(Oc2cc(C)nc(-n3nc(C)cc3C)n2)cc1 | -3.62%
12 | O=C(NN1C(=O)C2C3C=CC(O3)C2C1=O)c1ccncc1 (stereo not given) | -9.52%
13 | COc1ccc(-c2ccc(CCC(=O)O)n2-c2ccc(O)cc2)cc1 | -3.57%
14 | COc1ccc(N=C2SC(C(=O)Nc3ccc(F)cc3)CC(=O)N2C)cc1 (stereo not given) | -4.67%
15 | COc1cccc(C2SCC(=O)N2c2cccc(C)c2)c1OC (stereo not given) | -7.34%
16 | COc1ccc(S(=O)(=O)Nc2cccnc2)c(Cl)c1Cl | -2.39%
17 | S=C(NC1CCCCC1)NN1CCOCC1 | -5.63%
18 | O=C(NCCCN1CCOCC1)c1ccc(N2CCCC2)c([N+](=O)[O-])c1 | -1.03%
19 | C#CCOCCOCCOCCNc1nc(N2CCN(C(=O)[C@H](CCCCN)n3cc([C@@H](N)C(C)CC)nn3)CC2)nc(N2CCN(C(=O)[C@H](Cc3ccc(O)cc3)n3cc([C@@H](N)C(C)CC)nn3)CC2)n1 (stereo not given in full) | -0.05%
20 | O=C(NC1(C(F)(F)F)NC(=O)N(C2CCCCC2)C1=O)c1ccco1 (stereo not given) | -4.49%
21 | N#Cc1cccc(Nc2c3c(nc4ccccc24)CCCC3)c1 | 1.12%
22 | CCn1nc(C)c(/C=N/NC(=O)Cc2ccc(Cl)cc2)c1C | 3.28%
23 | Cc1ccc(/C=C/C(=O)Nc2cc(S(=O)(=O)N3CCCCCC3)ccc2OCC(F)(F)F)o1 | -9.11%
24 | O=C(CC1SC(=Nc2ccccc2F)N(CCN2CCOCC2)C1=O)Nc1ccc(F)cc1F (stereo not given) | 1.23%

Row | SMILES | inhibition
25 | O=C(Nc1nnc(C2COc3ccccc3O2)o1)c1ccc(F)cc1 (stereo not given) | -1.94%
26 | O=C(CSc1ncnc2c1nnn2Cc1ccc(F)cc1)NC1CCCC1 | -10.6%
27 | COC(=O)C1(O)CC(C(C)C)=NN1C(=O)c1ccc(Cl)cc1 (stereo not given) | -10.1%
28 | OC(CNCc1ccc(Cl)c(Cl)c1)c1ccccc1 (stereo not given) | -3.03%
29 | Cc1ccc(-c2c(C)n([O-])c3c([n+]2=O)CCC3)cc1 | -5.77%
30 | O=C(c1ccccc1)c1ccc(OCC(O)CN2CCCC2)cc1 (stereo not given) | 13.5%
31 | CC(C)(C)NC(=O)NC(=O)CN1CCC(Cc2ccccc2)CC1 | -4.14%
32 | COC(=O)[C@@H]1CC[C@H](C)[C@@H](c2ccc(C)cc2)N1C(=O)c1ccc(/C=N/O[C@H](C)c2cn([C@@H]3COC[C@H]3O)nn2)cc1 | -8.4%
33 | COCCSc1nnc(NC(=O)c2cc(OC)c(OC)cc2[N+](=O)[O-])s1 | -3.97%
34 | O=C(CCCc1ccccc1)NCc1ccccc1 | -6.66%
35 | Cc1cc(N2CCN(C)CC2)nc2ccc(NC(=S)N3CCOCC3)cc12 | -7.15%
36 | COc1ccc2ccccc2c1CNc1nnnn1C | -8.73%
37 | CCN1CN(Cc2ccccc2)CNC1=S | -12%
38 | C/C(CC(=O)Nc1cccc(C(F)(F)F)c1)=N\NC(=O)C(=O)NCC(C)C | 3.3%
39 | Cn1cc(/C=C/c2nc3ccccc3c(=O)n2-c2cccc([N+](=O)[O-])c2)c2ccccc21 | -2.78%
40 | CN(CCc1cnn(C)c1)Cc1cn(C)nc1-c1ccccc1F | 0.1%
41 | CC(C)(C)c1nnc(N/N=C/c2ccc(O)cc2)n(N)c1=O | -3.71%
42 | Cc1nc2cc(NC(=O)NC3CC3)ccc2n1C | -0.99%
43 | CN1CCN(C(=O)C2=C[C@H](c3ccc4c(c3)OCO4)C[C@H](OCc3ccc(CO)cc3)O2)CC1 | -5.9%
44 | Cc1ccc(NC(=O)Cn2c(=O)n(CCC(=O)NC3CCN(Cc4ccccc4)CC3)c(=O)c3ccccc32)cc1 | 0.69%
45 | CCOc1cc2[nH]c(=S)n(Cc3ccc(C(=O)NCCOC)cc3)c(=O)c2cc1OCC | -4.22%
46 | COC(=O)c1ccccc1SC1CC(=O)N(c2cccc(C)c2)C1=O (stereo not given) | -3.82%
47 | Cc1cc(C)c(C#N)c(SCC(=O)NN2CC(=O)N(c3ccccc3F)CC2=O)n1 | -3.74%
48 | CCC(=O)Nc1ccc(C(=O)N2CCN(C(=O)c3ccco3)CC2)cc1 | 2.96%

Row | SMILES | inhibition
49 | OCCCC1CCCCN1Cc1nc(Cc2ccccc2Cl)no1 (stereo not given) | 0.81%
50 | CN1C(=O)/C(=C\c2ccc(-c3ccccc3)o2)SC1=S | -6.62%
51 | Cc1cccc(/C(N)=N/OC(=O)c2ccccc2Cl)c1 | -1.38%
52 | COc1cc2c(cc1OC)C(Nc1ccc(S(N)(=O)=O)cc1)=NC(C)(C)C2 | -5.13%
53 | C/C(N)=C(/C#N)C(=O)COC(=O)c1cc(-c2cccc(Br)c2)nc2ccccc12 | -0.94%
54 | CCC(C)NCC(=O)Nc1ccc([N+](=O)[O-])cc1C(=O)Nc1ccccc1F (stereo not given) | -10.9%
55 | Cc1ccc(O)c(-c2cc(C(=O)NCc3ccccc3)[nH]n2)c1 | -6.87%
56 | C=CCC(C(=O)c1ccccc1)[N+](C)(C)CC=C (stereo not given) | -3.34%
57 | Cc1cc(C(=O)NNC(=S)NC(C)c2ccccc2)cs1 (stereo not given) | 5.7%
58 | O=C(NC(=S)N1CCN(Cc2ccccc2)CC1)c1ccccc1 | -10.3%
59 | CC(NC(=O)C(=O)N/N=C/c1ccc(Cl)cc1)c1ccccc1 (stereo not given) | -2.86%
60 | Brc1c(CSc2nncc3ccccc23)nc2ccccn12 | 7.29%
61 | O=C(CN1C(=O)NC2(CCCCCC2)C1=O)NC1CC1 | -5.29%
62 | COc1ccc(S(=O)(=O)N2CCN(C(=O)NC3CCCCC3)CC2)cc1 | -1.15%
63 | O=C(CN1CCOCC1)Nc1c(Cl)cc(Cl)cc1Cl | -2.42%
64 | S=c1[nH]cc(-c2ccc(Cl)cc2)n1-c1ccccc1 | -3.56%
65 | CSc1cccc(NC(=S)N(Cc2ccccc2)Cc2ccccn2)c1 | -9.2%
66 | O=C(COc1nc2ccccc2nc1N1CCOCC1)NCC(F)(F)F | -0.08%
67 | COc1ccc(NC(=S)NCc2cccs2)c(OC)c1 | 7.19%
68 | CNC(=O)COC(=O)c1cc(-c2ccc(OC)cc2)nc2ccccc12 | -3.14%
69 | CCC(=O)NC(=S)Nc1ccc(NC(=O)c2ccco2)c(Cl)c1 | -0.32%
70 | CC(C)NC(=S)N1CCN(C(c2ccccc2)c2ccccc2)CC1 | 3.7%
71 | Cc1ccc2c(=O)oc(N(C)C)nc2c1 | 1.27%
72 | COc1ccc(CCNC(=O)COC(=O)C2CCCCC2)cc1 | 1.52%

Row | SMILES | inhibition
73 | COc1cccc(CNC(=O)CCN2C(=S)NC(C)(C)CC2C)c1 (stereo not given) | 16.6%
74 | Cc1ccc(-n2cc(CN(C)Cc3nccn3C)c(-c3cccc(C)c3)n2)cc1 | -5.32%
75 | Cc1ccc(C(=O)Cc2nnc(C)s2)cc1 | 1.06%
76 | COc1ccccc1/C=N\Nc1cc(C)nc(-n2nc(C)cc2C)n1 | 2.16%
77 | S=C1NC(c2ccccc2)=NCN1c1ccc(Br)cc1 | 0.72%
78 | CN(CCc1cn[nH]c1)C(=O)CC1C(=O)NCCN1Cc1cccc(Oc2ccccc2)c1 (stereo not given) | -3.31%
79 | CN(CC(=O)Nc1ccccc1F)CC(=O)Nc1ccccc1Br | -7.89%
80 | CC(C)c1ccc(-c2noc(C3CCCN(S(C)(=O)=O)C3)n2)cc1 (stereo not given) | 0.73%
81 | CCNC(=O)CC1C(=O)N(c2ccc(F)cc2)C(=O)N1Cc1cccs1 (stereo not given) | 4.62%
82 | O=C(Cc1cccs1)Nc1cccc(-c2nc3ccccc3[nH]2)c1 | -1.91%
83 | CCOc1ccc(N2C(=O)Nc3ccccc3C2(O)C(=O)NCc2ccco2)cc1 (stereo not given) | -4.75%
84 | Cc1ccc2cc(CCNC(=O)c3c(-c4ccccc4Cl)noc3C)c(=O)[nH]c2c1 | 0.32%
85 | CCN(CC)CCNC(=O)CCCCCn1c(=O)[nH]c2cc(C(=O)OC)ccc2c1=O | -5.2%
86 | CC(Oc1ccc(Cl)cc1)c1ccnn1S(C)(=O)=O (stereo not given) | -7.83%
87 | Nc1cccc(-c2cc(-c3ccccc3)nc(-c3cccc(N)c3)n2)c1 | -18.9%
88 | CCn1c2ccccc2c2cc(NC(=O)COC(=O)c3ccccc3Br)ccc21 | -14.8%
89 | O=Cc1ccc(Oc2cccc(C(F)(F)F)c2)nc1 | 7.02%
90 | O=C(Nc1nnc(Cc2ccc(Cl)cc2)s1)c1cccnc1 | -1.74%
91 | COc1c(C)cc(C(=O)C2CCCN(S(=O)(=O)c3c(C)noc3C)C2)cc1C (stereo not given) | 11.5%
92 | CC(=O)Nc1ccc(S(=O)(=O)N(CCc2ccccc2)CC(=O)N/N=C/c2ccc(C(=O)O)cc2)cc1 | 5.13%
93 | Cc1ccc(NC(=O)C2CCCN(S(=O)(=O)c3c(C)noc3C)C2)c(C)c1 (stereo not given) | 72.5% (active)
94 | COc1ccc(/C=N/n2c(C)cc(C)cc2=O)cc1 | -7.11%
95 | CCOc1ccc(-c2c(C)n([O-])c3c([n+]2=O)CCCC3)cc1 | -3.86%

Reference: PubChem BioAssay AID797 (University of Pittsburgh Molecular Library Screening Center, 2007)
